Assay outcomes: PubChem BioAssay, several laboratories
SKN-1 block – C. elegans SKN-1 inhibition | C. elegans VP596 Pgst-4::GFP/RFP ratio, acrylamide-induced, 24 h | inhibition, % at 21.8 µM | hit rate 0.49% among 360,000 | AID 624304;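 active = interference check ratio from 0.5 to 1.5 plus GFP to RFP signal ratio inhibition reaching or exceeding a fixed threshold, cut at about 30% in these data, passing the limit was not always enough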
MEKK3 PB1 HTS – modulators (inhibitors or enhancers) of MEK5 binding to human MEKK3 PB1 domain; bead-based flow cytometry, Alexa488-MEK5 binding to MEKK3; actives lie on both sides; 0 = blocked by unlabeled MEK5, 100 = vehicle; hit rate 1.4% among 290,000; binding response (% of control), % at 10 µM; Q99759;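 active = binding response more than 3 SD above or below the average of its plate-row segment, actives on both sides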;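 note: Alexa488 bead fluorescence after subtracting the streptavidin-only scavenger bead signal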
MEKK2 WT-MEK5 – raises or lowers MEK5 binding to wildtype human MEKK2 PB1 domain; Q9Y2U5; binding response (% of control), % at 10 µM; bead flow cytometry, Alexa488-MEK5 binding to MEKK2 WT; actives lie on both sides; hit rate 1.1% among 290,000; in the data active = binding response below about 67% or above about 130%
NRP1-CendR mod – alters CendR peptide binding to human NRP-1. O14786. FAM-RPARPAR peptide binding to NRP-1, fluorescence polarization. inhibition, % at 25 µM. hit rate 0.85% among 360,000. AID 602438;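 active = inhibition or corrected inhibition above about 18%, plus a signal ratio from 0.5 to 1.5, limit read from the data, passing the limit was not always enough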
Target sequence (O14786 whole entry, looked up): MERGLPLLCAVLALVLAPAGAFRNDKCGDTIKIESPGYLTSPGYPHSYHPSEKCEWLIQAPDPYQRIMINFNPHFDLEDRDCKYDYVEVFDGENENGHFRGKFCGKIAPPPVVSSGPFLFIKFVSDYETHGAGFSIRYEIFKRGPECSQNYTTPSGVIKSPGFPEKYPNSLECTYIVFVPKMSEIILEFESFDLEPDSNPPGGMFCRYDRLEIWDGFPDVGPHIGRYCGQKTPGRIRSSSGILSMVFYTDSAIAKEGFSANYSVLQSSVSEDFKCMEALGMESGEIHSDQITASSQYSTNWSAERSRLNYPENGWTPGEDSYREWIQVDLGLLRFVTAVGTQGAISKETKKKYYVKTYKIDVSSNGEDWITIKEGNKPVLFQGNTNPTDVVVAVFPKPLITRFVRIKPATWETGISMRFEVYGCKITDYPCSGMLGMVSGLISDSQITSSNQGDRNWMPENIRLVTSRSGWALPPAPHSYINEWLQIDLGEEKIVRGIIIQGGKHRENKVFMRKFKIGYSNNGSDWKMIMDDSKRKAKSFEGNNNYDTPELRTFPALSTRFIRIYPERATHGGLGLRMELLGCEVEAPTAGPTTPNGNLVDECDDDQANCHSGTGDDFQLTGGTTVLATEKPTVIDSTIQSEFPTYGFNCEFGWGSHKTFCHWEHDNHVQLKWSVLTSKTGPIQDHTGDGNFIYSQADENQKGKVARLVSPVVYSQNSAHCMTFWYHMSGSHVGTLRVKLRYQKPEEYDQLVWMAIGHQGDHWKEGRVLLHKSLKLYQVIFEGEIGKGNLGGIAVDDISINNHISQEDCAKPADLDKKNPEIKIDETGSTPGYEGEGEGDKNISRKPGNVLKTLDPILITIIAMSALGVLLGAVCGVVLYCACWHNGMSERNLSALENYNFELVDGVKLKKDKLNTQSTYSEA
MEKK2mut PB1 HTS – signal of MEK5 binding to mutant human MEKK2 PB1 domain. bead flow cytometry, Alexa488-MEK5 binding to MEKK2 mutant. percent response, % at 10 µM. hit rate 0.35% among 290,000. AID 1530; in the data active = percent response above about 24%, passing the limit was not always enough
MEKK2wt confirm – raises or lowers MEK5 binding to wildtype human MEKK2, retest. shares compounds with MEKK3 PB1 HTS. bead flow cytometry, Alexa488-MEK5 binding to MEKK2 WT; actives lie on both sides. binding response (% of control), % at 10 µM. hit rate 2.4% among 5,900; in the data active = binding response below about 16% or above about 210%; inactive = in between
MEKK2mut-MEK5 – signal of MEK5 binding to mutant human MEKK2, retest; shares compounds with MEKK3 PB1 HTS; bead flow cytometry, Alexa488-MEK5 binding to MEKK2 mutant; percent response, % at 10 µM; hit rate 2% among 5,900; in the data active = percent response mostly above about 71%, no sharp cut-off; inactive = mostly below about 38%;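 note: higher means compound restores mutant binding toward wildtype level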
MEKK3-MEK5 inh – MEKK3-MEK5 PB1 inhibition, single concentration confirmation; shares compounds with MEKK3 PB1 HTS; bead flow cytometry, Alexa488-MEK5 binding to MEKK3; hits give low values; binding response (% of control), % at 10 µM; hit rate 1.8% among 5,900;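 active = binding response below 72% of control, or above a set upper limit, though filed actives all read lower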;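 note: 100% = DMSO only wells and 0% = binding blocked by excess unlabeled MEK5; lower values mean stronger disruption of MEK5 binding to MEKK3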
Numbers without * were called inactive; · = no result shown; [ ] = dose if it differs, or a comment. Compounds with a hit are over-represented: about 3.2% of the library has one in this group of screens.

SMILES	SKN-1 block	MEKK3 PB1 HTS	MEKK2 WT-MEK5	NRP1-CendR mod	MEKK2mut PB1 HTS	MEKK2wt confirm	MEKK2mut-MEK5	MEKK3-MEK5 inh
COc1ccc(Cl)cc1NC(=S)N1CCC(c2ccc(C)cc2)C1 (stereo not drawn)	2.1	106.0	103.0	-2.6	4.0	·	·	·
O=C(NCc1cccs1)C1CCN(c2ccc(S(=O)(=O)N3CCOCC3)cc2Cl)CC1	-3.0	98.0	101.0	-1.2	1.0	·	·	·
CN(CC(O)COc1ccc2ccccc2c1)C1CCCCC1 (stereo not drawn)	24.1	110.0	127.0	-7.8	20.0	·	·	·
O=C(Nc1ccc(Oc2ccccc2)cc1)C1CC1	-6.1	86.0	84.0	8.6	-9.0	·	·	·
CCc1ccc(-c2ccc3nnc(SC)n3n2)cc1	6.1	102.0	108.0	14.9	3.0	·	·	·
CCN=C1S/C(=C\c2cn(CC)c3ccccc23)C(=O)N1CC	11.0	93.0	100.0	-18.7	-2.0	·	·	·
CC1(c2ccc(Cl)cc2)NC(=O)N(CC(=O)N2CCc3ccccc3C2)C1=O (stereo not drawn)	-3.8	·	·	16.3	·	·	·	·
C=CCN1C(=O)/C(=C\C=C2\N(C)c3ccccc3C2(C)C)SC1=S	71.0	75.0*[inhibitor]	·	-66.0	7.0	46.0	-29.0	75.0
Cc1ccc(S(=O)(=O)N/N=C\c2ccc(C)o2)cc1	4.4	98.0	100.0	-2.2	1.0	·	·	·
COC(=O)C1=C[C@@H](C(=O)OC)[C@@H]2C3=C(C(=O)[C@]2(CC(C)C)NC(=O)c2ccccc2)[C@H](C)n2c(=O)n(-c4ccccc4)c(=O)n2[C@@H]3C1	13.6	109.0	105.0	18.0	5.0	·	·	·
Cc1onc(-c2ccccc2)c1-c1csc(N/N=C/c2ccccc2)n1	-0.3	68.0*[inhibitor]	74.0	0.4	-17.0	99.0	-1.0	99.0
CCOC(=O)NC1(C(F)(F)F)NC(=O)N(c2ccc(F)cc2)C1=O (stereo not drawn)	-0.6	102.0	100.0	5.1	-1.0	·	·	·
c1ccc2nc3ccccc3nc2c1	0.0	46.0*[inhibitor]	68.0	6.5	1.0	103.0	7.0	105.0
CS(=O)(=O)N(CC(=O)N1CCCCC1)c1ccc(Cl)c(C(F)(F)F)c1	15.4	97.0	71.0*[inhibitor]	2.2	2.0	98.0	0.0	101.0
Cc1ccc(-c2cc3nc(-c4ccc(Br)cc4)cc(N)n3n2)cc1	1.2	134.0*	121.0	-7.1	2.0	100.0	1.0	102.0
COc1ccc(C(C)=O)cc1CSc1nc2ccccc2c(=O)n1-c1cccc(C)c1	-4.1	156.0*	102.0	-11.5	-1.0	98.0	0.0	105.0
COc1nc(NCCC2=CCCCC2)nc(OC)n1	0.4	124.0*	107.0	-5.8	4.0	107.0	4.0	106.0
O=C(NCc1ccc2c(c1)OCO2)c1cc2ccccc2o1	-33.7	101.0	103.0	-0.1	1.0	·	·	·
Cc1nc2cc(-c3ccc(Cl)cc3)nn2c(NCCN(C)C)c1C	12.3	113.0	148.0*	1.3	29.0	132.0	18.0	110.0
CN(C(=O)COc1ccccc1)c1nnc(-c2cccnc2)s1	-13.4	·	·	-5.3	·	·	·	·
CNC(=O)c1cc2ccccc2o1	5.7	124.0*	119.0	-16.0	7.0	91.0	-6.0	90.0
C[C@H]1CN([C@@H](C)CO)C(=O)c2cc(Br)cnc2O[C@H]1CN(C)C(=O)C1CCC1	-8.0	·	·	3.5	·	·	·	·
CCC(=O)N(CCc1ccccc1)Cc1cc2ccc(OC)cc2[nH]c1=O	1.8	101.0	102.0	14.4	2.0	·	·	·
CCOC(=O)c1ccc(NC(=S)Nc2ccccc2)cc1	0.0	64.0*[inhibitor]	93.0	5.4	1.0	97.0	-1.0	101.0
C#CCOCCOCCOCCNc1nc(N2CCN(C(=O)[C@H](Cc3ccc(O)cc3)n3cc([C@@H](N)C(C)CC)nn3)CC2)nc(N2CCN(C(=O)[C@H](Cc3cc4ccccc4[nH]3)n3cc([C@@H](N)CC(C)C)nn3)CC2)n1 (stereo partly drawn)	·	117.0	224.0*	·	73.0*	231.0*	117.0*	115.0
SMILES	SKN-1 block	MEKK3 PB1 HTS	MEKK2 WT-MEK5	NRP1-CendR mod	MEKK2mut PB1 HTS	MEKK2wt confirm	MEKK2mut-MEK5	MEKK3-MEK5 inh
CC(C)NS(=O)(=O)c1ccc(CCC(=O)Nc2ccc3c(c2)OCCO3)cc1	-10.0	164.0*	114.0	-6.1	3.0	101.0	-2.0	95.0
Cc1ccc(-c2nc3ncccn3c2NC2CCCC2)o1	-25.1	101.0	102.0	4.5	4.0	·	·	·
Cc1nn(CC(=O)NCCCN2CCN(Cc3ccccc3)CC2)c(=O)c2cc(-c3ccccc3)nn12	-3.9	103.0	116.0	8.4	16.0	·	·	·
c1csc(-c2nc(NCC3CCCO3)c3ccccc3n2)c1 (stereo not drawn)	4.9	99.0	100.0	5.8	-1.0	·	·	·
CN(C)CCN=Cc1c(O)n(Cc2ccc3c(c2)OCO3)c(=O)c2ccccc12	1.3	104.0	113.0	-11.7	-7.0	·	·	·
O=C(OCC(=O)c1c[nH]c2ccccc12)c1cccc(S(=O)(=O)N2CCCCCC2)c1	8.4	130.0*	128.0	7.0	3.0	114.0	5.0	107.0
CN(C)CCNc1nc2sc3c(c2c(=O)n1Cc1ccccc1)CCCCC3	12.2	106.0	149.0*	-1.8	22.0	150.0	25.0	107.0
Cc1cccc(C)c1NC(=S)N(C)CCc1ccccn1	15.1	129.0*	103.0	-1.9	0.0	105.0	1.0	101.0
O=C(CNc1cc(S(=O)(=O)N2CCCC2)ccc1OCC(F)(F)F)Nc1ccc(SC(F)F)cc1	6.3	144.0*	115.0	-4.1	1.0	90.0	-13.0	100.0
C/C(=N\NC(=O)c1ccc(Cl)c(Cl)c1)c1ccc(Br)s1	6.9	99.0	102.0	7.4	14.0	·	·	·
CCOC(=O)c1ccc(N2C(=O)CC(Nc3ccc(O)cc3)C2=O)cc1 (stereo not drawn)	5.5	128.0*	110.0	12.7	28.0	100.0	8.0	104.0
CCc1cc2ccc(OC)cc2nc1SCC(=O)Nc1cc(C)on1	11.6	123.0*	117.0	4.0	5.0	98.0	-1.0	103.0
COC(=O)c1[nH]c2ccc(C)cc2c1NC(=O)CN1CCCc2ccccc21	26.9	92.0	-9.0*	-19.8	15.0	·	·	·
